# Data: PubChem BioAssay (NCI)
# “And” between values parts separate entries of the source, which are not always exact repeats. Equal values may be shown once. This is part of a sample that, as a whole, favours compounds with a hit. Of some 83,000 tested, about 20% had one in any assay.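 Results are percent growth after 48 hours of single-concentration exposure. 100 means growth as in untreated cells, lower positive values show inhibition; negative values down to -100 show cell death.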 Values without a mark were called inactive. The source made the active and inactive calls. The calls were made as follows: active = growth percent below 10; inactive = the rest.
# Test system: ACHN renal
# Experiment: NCI-60 one-dose screen, 48 h (100 = growth as untreated, 0 = no growth, -100 = all killed)
# Details: 10 µM unless noted
row,Compound,growth
1,C=CC(=O)N1CCN(c2ccc3nc4c(nc3c2C(F)(F)F)C(=O)c2ncccc2C4=O)CC1,28.3%
2,O=C(N/N=C/c1ccc(-c2cccc([N+](=O)[O-])c2)s1)c1[nH]c2ccc(Br)cc2c1-c1ccccc1,87.3%
3,CCCCNc1ccc2c3c(cccc13)C(=O)N(NCC(O)COc1ccc3c(C)cc(=O)oc3c1)C2=O (stereo not given),86.2%
4,CC(=O)Nc1cccc(-n2c(COc3ccc(Br)cc3)nc3ccccc32)c1,79.6% and 107%
5,CC(=O)c1c2c(c3ccc4c5ccccc5ccc4n13)C(=O)c1ccccc1C2=O,75.6%
6,CC1=NN(C2=NC(=O)C(CC(=O)Nc3ccccc3C(F)(F)F)S2)C(c2ccc(N(C)C)cc2)C1 (stereo not given),35.8%
7,Cc1ccc(C2CC(c3ccc(NC(=O)Nc4ccccc4)cc3)=NN2c2ccc(S(C)(=O)=O)cc2)cc1 (stereo not given),-44.4% (active)
8,O=C(CSc1nc2sc3c(c2c(=O)n1-c1ccc(Cl)cc1)CCCC3)N/N=C/C=C/c1ccccc1,25.3%
9,O=C(COc1ccc(/C=C2/C(=O)Nc3ccc(Cl)cc32)cc1)Nc1ccc(Br)cc1,-82.9% (active)
10,CC(C)(C)OC(=O)N1CCC2(CC1)Oc1ccccc1[C@H]1CC(c3ccc(Br)cc3)=NN12,60%
11,N#Cc1c(-c2ccc(F)cc2)nc(SCc2ccc(F)cc2)nc1N1CCNCC1,-79% (active)
12,Cc1ccc(/C=C/C(=O)c2ccc(S(=O)(=O)NCCNc3nc(N(C)C)nc(N4CCOCC4)n3)cc2)cc1,101%
13,ClC(Cn1ncc2c(Nc3cccc(Br)c3)nc(SCCN3CCOCC3)nc21)c1ccc(Br)cc1 (stereo not given),7.98% (active)
14,COc1ccc(N=Nc2c(N)nn3c(N)c(C#N)c(-c4ccccc4)nc23)cc1,25.7%
15,Cc1cccc(-c2ccccc2Oc2ccc3nnc(Cl)n3n2)c1,105%
16,CCN1CCN(Cc2ccc(C(=O)Nc3cccc(Nc4ccc5c(OC)cccc5n4)c3)cc2C(F)(F)F)CC1,-100% (active)
17,N#CCc1nnc(NC(=O)c2ccc(-n3c(=O)[nH]c4ccccc4c3=O)cc2)s1,92.1%
18,COc1cc(NC(=O)CSc2nnc(-c3ccc(-c4nc5ccc(Cl)cc5[nH]4)cc3)o2)cc(OC)c1OC,74.9%

row,Compound,growth
1,c1n[nH]cc1-c1nc2ccc3cn[nH]c3c2c2c1CCCC2,73.5%
2,Cc1ccccc1NC(=O)c1cccc(NC(=O)CCl)c1,22.8%
3,COc1ccc(-c2cc(-c3cc(OC)c(OC)c(OC)c3)[nH]c(=O)c2C#N)cc1,-25.4% (active)
4,O=C(CSc1nc2c(c(=O)[nH]1)CCCC2)Nc1ccccc1C(=O)O,106%
5,N/C(=N\c1nc2ccccc2s1)NC(=O)Nc1ccccc1[N+](=O)[O-],20.2%
6,FC(F)(F)c1cc2c(Cl)ncnc2n1CCN1CCOCC1,-45.4% (active)
7,O=C(NNC(=O)c1ccc(OCc2nc3ccc(Cl)cc3[nH]2)cc1)Nc1ccc(Cl)c(Cl)c1,106%
8,Clc1ccc(-c2nc3c4c(-c5ccccc5)c(-c5ccccc5)n(Cc5ccccc5)c4ncn3n2)cc1,-4.9% (active)
9,COc1c(B(O)O)cc(F)cc1-c1nc2c(F)cc3[nH]ncc3c2c2c1CCCC2,4.28% (active)
10,C/C(=N\Nc1ccc(C(=O)O)cc1)c1cnn(-c2cc(=O)[nH]c3ccc(C)cc23)c1C,99.4%
11,O=C1Nc2cc(-c3ccc(NS(=O)(=O)c4ccc([N+](=O)[O-])cc4)cc3)ccc2/C1=C/c1ccc[nH]1,-62.5% (active)
12,COc1ccc(NC(=O)CSc2nnc(-c3ccc(-c4nc5ccc(Cl)cc5[nH]4)cc3)o2)cc1,2.97% (active)
13,COc1ccc2[nH]c(O)c(N=Nc3nc(-c4ccc(C#N)cc4)cs3)c2c1,22.2%
14,COc1ccc(-c2nc3ccc(-c4nnc(SCC(=O)Nc5ccc(/C(C)=N\O)cc5)o4)cc3[nH]2)cc1,85.9%
15,CCCCCCCCCCCCCCCCCC(=O)Nc1ccc(OC)cc1,105%
16,CCN1C(=O)N(CC)C2NNC(Sc3c(C(=O)O)c4ccccc4n(CCC(C)C)c3=O)=NC21 (stereo not given),24%
17,COc1ccc(/C=C/c2nc3ccccc3n3c(-c4cccc([N+](=O)[O-])c4)nnc23)cc1,-97.5% (active)
